Test results: PubChem BioAssay (EPA / NIEHS)
Calls of active or inactive are those of the source. The calls were made as follows: active = hit-call score of the fitted dose curve at least 0.9, where 1 is the maximum; inactive = score below 0.9.

Key:
[1] = read-out: Tissue plasminogen activator (tPA), PLAT (gene 5327); assay: BSK_BE3C_tPA: BioMAP Diversity Plus: BE3C Assay for Tissue plasminogen activator (tPA) Biomarker Activity (AID 2283041); details: primary human bronchial epithelial cells; actives raise or lower the signal;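 as to outcome: tPA level quantified by ELISA one day after compound addition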
How it was run: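 Primary human bronchial epithelial cells in the BE3C system, exposed to compound for 24 h. tPA was quantified by ELISA; DMSO served as baseline, with gain or loss of signal fitted. Cytotoxicity checked in parallel cultures by SRB total-protein staining.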

[2] = read-out: Interleukin-8 (IL8), CXCL8 (gene 3576); assay: BSK_CASM3C_IL8: BioMAP Diversity Plus: CASM3C Assay for Interleukin-8 (IL8) Biomarker Activity (AID 2283042); details: primary human coronary artery smooth muscle cells; actives raise or lower the signal;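 also: IL-8 protein level quantified by ELISA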
[3] = read-out: Human Leukocyte Antigen - DR isotype (HLADR), HLA-DRA (gene 3122); assay: BSK_CASM3C_HLADR: BioMAP Diversity Plus: CASM3C Assay for Human Leukocyte Antigen - DR isotype (HLADR) Biomarker Activity (AID 2283043); details: primary human coronary artery smooth muscle cells; actives raise or lower the signal;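 also: cell-surface HLA-DR protein level quantified by ELISA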
[4] = read-out: Macrophage colony-stimulating factor (MCSF), CSF1 (gene 1435); assay: BSK_CASM3C_MCSF: BioMAP Diversity Plus: CASM3C Assay for Macrophage colony-stimulating factor (MCSF) Biomarker Activity (AID 2283044); details: primary human coronary artery smooth muscle cells; actives raise or lower the signal;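 also: M-CSF protein amount quantified by ELISA after 24 h exposure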
[5] = read-out: Low-density lipoprotein receptor (LDLR), LDLR (gene 3949); assay: BSK_CASM3C_LDLR: BioMAP Diversity Plus: CASM3C Assay for Low-density lipoprotein receptor (LDLR) Biomarker Activity (AID 2283045); details: primary human coronary artery smooth muscle cells; actives raise or lower the signal;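 also: LDLR protein level on the cell surface quantified by ELISA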
[6] = read-out: Monocyte Chemoattractant Protein-1 (MCP1), CCL2 (gene 6347); assay: BSK_CASM3C_MCP1: BioMAP Diversity Plus: CASM3C Assay for Monocyte Chemoattractant Protein-1 (MCP1) Biomarker Activity (AID 2283046); details: primary human coronary artery smooth muscle cells; actives raise or lower the signal;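 also: MCP-1 level quantified by ELISA 24 h after dosing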
[7] = BSK_CASM3C_Proliferation: Cell Proliferation Assessment in the BioMAP Diversity Plus: CASM3C Assay (AID 2283047); details: primary human coronary artery smooth muscle cells;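 also: sulforhodamine B total protein stain as relative cell number at 560 nm; sub-confluent cells exposed 48 h before staining; fitted both ways against DMSO so gain or loss of cell number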
[8] = read-out: Monokine induced gamma interferon (MIG), CXCL9 (gene 4283); assay: BSK_CASM3C_MIG: BioMAP Diversity Plus: CASM3C Assay for Monokine induced gamma interferon (MIG) Biomarker Activity (AID 2283048); details: primary human coronary artery smooth muscle cells; actives raise or lower the signal;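 also: MIG protein level measured by ELISA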
[9] = read-out: serum amyloid A (SAA), SAA1 (gene 6288); assay: BSK_CASM3C_SAA: BioMAP Diversity Plus: CASM3C Assay for serum amyloid A (SAA) Biomarker Activity (AID 2283049); details: primary human coronary artery smooth muscle cells; actives raise or lower the signal;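 also: SAA protein level quantified by ELISA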
[10] = BSK_CASM3C_SRB: Viability Assessment in the BioMAP Diversity Plus: CASM3C Assay (AID 2283050); details: primary human coronary artery smooth muscle cells

CCN(CC)CCOc1ccc(C(=C(Cl)c2ccccc2)c2ccccc2)cc1
AC50 [1]: 11.1 µM (active)
AC50 [2]: 32 µM (active)
AC50 [3]: 23.9 µM (active)
AC50 [4]: 26.2 µM (active)
AC50 [5]: 30.6 µM (active)
AC50 [6]: 33 µM (active)
AC50 [7]: 15 µM (active)
AC50 [8]: 31.5 µM (active)
AC50 [9]: 25.9 µM (active)
AC50 [10]: 28 µM (active)

O=C(O)c1[nH]n(-c2ccc(S(=O)(=O)O)cc2)c(=O)c1N=Nc1ccc(S(=O)(=O)O)cc1
outcome [1]: inactive
outcome [2]: inactive
outcome [3]: inactive
outcome [4]: inactive
outcome [5]: inactive
outcome [6]: inactive
outcome [7]: inactive
outcome [8]: inactive
outcome [9]: inactive
outcome [10]: inactive

CCc1nc(N)nc(N)c1-c1ccc(Cl)cc1
outcome [1]: inactive
outcome [2]: inactive
outcome [3]: inactive
outcome [4]: inactive
outcome [5]: inactive
outcome [6]: inactive
outcome [7]: inactive
outcome [8]: inactive
outcome [9]: inactive
outcome [10]: inactive

C=CCCCCCCCCCCCC
outcome [1]: inactive
outcome [2]: inactive
outcome [3]: inactive
outcome [4]: inactive
outcome [5]: inactive
outcome [6]: inactive
outcome [7]: inactive
outcome [8]: inactive
outcome [9]: inactive
outcome [10]: inactive

CCOCCOCCO
outcome [1]: inactive
outcome [2]: inactive
outcome [3]: inactive
outcome [4]: inactive
outcome [5]: inactive
outcome [6]: inactive
outcome [7]: inactive
outcome [8]: inactive
outcome [9]: inactive
outcome [10]: inactive

O=C1O[C@H]([C@H](O)CO)C(O)=C1O
outcome [1]: inactive
outcome [2]: inactive
outcome [3]: inactive
outcome [4]: inactive
outcome [5]: inactive
outcome [6]: inactive
outcome [7]: inactive
outcome [8]: inactive
outcome [9]: inactive
outcome [10]: inactive

O=C(O)CC(O)(CC(=O)O)C(=O)O
outcome [1]: inactive
outcome [2]: inactive
outcome [3]: inactive
outcome [4]: inactive
outcome [5]: inactive
outcome [6]: inactive
outcome [7]: inactive
outcome [8]: inactive
outcome [9]: inactive
outcome [10]: inactive

O=C1NC(=O)C(c2ccccc2)(c2ccccc2)N1
outcome [1]: inactive
outcome [2]: inactive
outcome [3]: inactive
outcome [4]: inactive
outcome [5]: inactive
outcome [6]: inactive
outcome [7]: inactive
outcome [8]: inactive
outcome [9]: inactive
outcome [10]: inactive

CSc1ccc(Oc2ccc(S(N)(=O)=O)cc2CN(C)C)cc1C
outcome [1]: inactive
outcome [2]: inactive
outcome [3]: inactive
outcome [4]: inactive
outcome [5]: inactive
outcome [6]: inactive
AC50 [7]: 20 µM (active)
outcome [8]: inactive
outcome [9]: inactive
outcome [10]: inactive

Nc1nc(=S)c2[nH]cnc2[nH]1
outcome [1]: inactive
outcome [2]: inactive
outcome [3]: inactive
outcome [4]: inactive
AC50 [5]: 3.72 µM (active)
outcome [6]: inactive
AC50 [7]: 4.67 µM (active)
outcome [8]: inactive
outcome [9]: inactive
outcome [10]: inactive

CC(=O)O
outcome [1]: inactive
outcome [2]: inactive
outcome [3]: inactive
outcome [4]: inactive
outcome [5]: inactive
outcome [6]: inactive
outcome [7]: inactive
outcome [8]: inactive
outcome [9]: inactive
outcome [10]: inactive

Cc1cc(Cc2ccc(N)c(C)c2)ccc1N
outcome [1]: inactive
outcome [2]: inactive
outcome [3]: inactive
outcome [4]: inactive
outcome [5]: inactive
outcome [6]: inactive
outcome [7]: inactive
outcome [8]: inactive
outcome [10]: inactive

CCCCCCCCCCCCCCCCO
outcome [1]: inactive
outcome [2]: inactive
outcome [3]: inactive
outcome [4]: inactive
outcome [5]: inactive
outcome [6]: inactive
outcome [7]: inactive
outcome [8]: inactive
outcome [9]: inactive
outcome [10]: inactive

CCCCC(CC)CO (stereo not drawn)
outcome [1]: inactive
outcome [2]: inactive
outcome [3]: inactive
outcome [4]: inactive
outcome [5]: inactive
outcome [6]: inactive
outcome [7]: inactive
outcome [8]: inactive
outcome [9]: inactive
outcome [10]: inactive

O=C(O)CN(CC(=O)O)CC(=O)O
outcome [1]: inactive
outcome [2]: inactive
outcome [3]: inactive
outcome [4]: inactive
outcome [5]: inactive
outcome [6]: inactive
outcome [7]: inactive
outcome [8]: inactive
outcome [9]: inactive
outcome [10]: inactive

NC(=Nc1ccccc1)Nc1ccccc1
outcome [1]: inactive
outcome [2]: inactive
outcome [3]: inactive
AC50 [4]: 3.97 µM (active)
outcome [5]: inactive
outcome [6]: inactive
outcome [7]: inactive
outcome [8]: inactive
outcome [9]: inactive
outcome [10]: inactive

CC(=O)O[C@]1(C(C)=O)CC[C@H]2[C@@H]3C=C(Cl)C4=CC(=O)[C@@H]5C[C@@H]5[C@]4(C)[C@H]3CC[C@@]21C
AC50 [1]: 34.9 µM (active)
outcome [2]: inactive
outcome [3]: inactive
outcome [4]: inactive
outcome [5]: inactive
outcome [6]: inactive
outcome [7]: inactive
outcome [8]: inactive
outcome [10]: inactive

CCc1cc(C2=C(C(=O)O)N(c3ccccc3C(F)(F)F)S(=O)(=O)c3ccccc32)cc2c1OCO2
outcome [1]: inactive
outcome [2]: inactive
AC50 [3]: 9.8 µM (active)
AC50 [4]: 19.8 µM (active)
AC50 [5]: 7.18 µM (active)
outcome [6]: inactive
outcome [7]: inactive
outcome [8]: inactive
outcome [9]: inactive
outcome [10]: inactive

COC(=O)CCC(=O)OC
outcome [1]: inactive
outcome [2]: inactive
outcome [3]: inactive
outcome [4]: inactive
outcome [5]: inactive
outcome [6]: inactive
outcome [7]: inactive
outcome [8]: inactive
outcome [9]: inactive
outcome [10]: inactive

CC(=O)CC(c1ccccc1)c1c(O)c2ccccc2oc1=O (stereo not drawn)
outcome [1]: inactive
outcome [2]: inactive
outcome [3]: inactive
outcome [4]: inactive
outcome [5]: inactive
outcome [6]: inactive
outcome [7]: inactive
outcome [8]: inactive
outcome [9]: inactive
outcome [10]: inactive

CCCCOC(=O)CCCCC(=O)OCCCC
outcome [1]: inactive
outcome [2]: inactive
outcome [3]: inactive
outcome [4]: inactive
outcome [5]: inactive
outcome [6]: inactive
outcome [7]: inactive
outcome [8]: inactive
outcome [9]: inactive
outcome [10]: inactive

CC(C)c1cccc(C(C)C)c1NC(=O)NS(=O)(=O)c1cc(C(C)(C)O)co1
outcome [1]: inactive
outcome [2]: inactive
outcome [3]: inactive
outcome [4]: inactive
outcome [5]: inactive
outcome [6]: inactive
outcome [7]: inactive
outcome [8]: inactive
outcome [9]: inactive
outcome [10]: inactive

CCCCC(CC)COC(=O)CCCCCCCC(=O)OCC(CC)CCCC (stereo not drawn)
outcome [1]: inactive
outcome [2]: inactive
outcome [3]: inactive
outcome [4]: inactive
outcome [5]: inactive
outcome [6]: inactive
outcome [7]: inactive
outcome [8]: inactive
outcome [9]: inactive
outcome [10]: inactive
